Test results: PubChem BioAssay (NCI)
Compounds without any hit were thinned out: in the full panel of roughly 79,000, 15% have a hit. Values without a mark were called inactive. Activity calls are given as the source filed them. No stated cut-off is given here; in the data, active means growth inhibition above about 70%; inactive means the rest.

Experiments:
[1] = NCI Yeast Anticancer Drug Screen. Data for the rad50 strain (AID 155);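 further: 0% = growth of vehicle-only cultures of the same strain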; conditions: S. cerevisiae rad50 strain growth inhibition, hits give high values
Outline: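 Growth of the mutant yeast was measured after compound exposure and referenced to vehicle-treated cultures.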

[2] = NCI Yeast Anticancer Drug Screen. Data for the mec2-1 strain (AID 157); conditions: S. cerevisiae mec2-1 strain, hits give high values
Outline: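 Readout is yeast growth inhibition, normalised to vehicle-treated controls, in the mec2-1 strain exposed to compound.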

[3] = NCI Yeast Anticancer Drug Screen. Data for the sgs1 mgt1 strain (AID 161);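 further: 0% = growth of cultures given vehicle only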; conditions: S. cerevisiae sgs1 mgt1 strain, hits give high values
Outline: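 Percent growth inhibition was derived by comparing compound-exposed mutant yeast with vehicle-exposed cultures. The strain carries alterations in DNA damage repair.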

[4] = NCI Yeast Anticancer Drug Screen. Data for the bub3 strain (AID 167); conditions: S. cerevisiae bub3 mutant strain, hits give high values
Outline: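 Whole-cell yeast assay. The mutant strain was incubated with compounds, and growth inhibition was determined by comparison with vehicle-treated cells.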

[5] = NCI Yeast Anticancer Drug Screen. Data for the mlh1 rad18 strain (AID 175); conditions: S. cerevisiae mlh1 rad18 strain growth inhibition, hits give high values
Outline: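 Test agents were incubated with a yeast strain of defined genotype (DNA damage repair defect). Inhibition of growth was derived by comparison with vehicle-exposed cultures.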

[6] = NCI Yeast Anticancer Drug Screen. Data for the cln2 rad14 strain (AID 165);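 further: 0% = growth equal to vehicle treated cultures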; conditions: S. cerevisiae cln2 rad14 strain, hits give high values
Outline: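 Relative to vehicle controls, growth inhibition of compound-treated cln2 rad14 yeast was recorded.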

[7] = at 5.0 µM (retest, dose inferred, filed as 0.5)
[8] = at 50.0 µM (retest, dose inferred, filed as 5.0)

Compound | growth inhibition [1, 7] | growth inhibition [1, 8] | growth inhibition ([1]; at 50.0 µM) | growth inhibition [2, 7] | growth inhibition [2, 8] | growth inhibition ([2]; at 50.0 µM) | growth inhibition [3, 7] | growth inhibition [3, 8] | growth inhibition ([3]; at 50.0 µM) | growth inhibition [4, 7] | growth inhibition [4, 8] | growth inhibition ([4]; at 50.0 µM) | growth inhibition [5, 7] | growth inhibition [5, 8] | growth inhibition ([5]; at 50.0 µM) | growth inhibition [6, 7] | growth inhibition [6, 8] | growth inhibition ([6]; at 50.0 µM)
Clc1ccccc1C#[C][Hg][C]#Cc1ccccc1Cl | 3% | 34% | 0.25% | 3% | 94% (active) | 5.95% | 4% | 95% (active) | 19.9% | -3% | 92% (active) | -9.2% | 5% | 76% (active) | 19.4% |  |  | 
CC1=C[C@H]2O[C@H]3C[C@H]4OC(=O)/C=C\C=C\C(=O)OCC[C@@H](C)[C@H](O)C(=O)OC[C@@]2(CC1)[C@@]4(C)[C@]31CO1 | 99% (active) | 99% (active) | 92% (active) | 100% (active) | 99% (active) | 92.9% (active) | 100% (active) | 99% (active) | 92.8% (active) | 100% (active) | 98% (active) | 92% (active) | 98% (active) | 98% (active) | 92% (active) |  |  | 
COc1c(Br)cc(/C=C/[N+](=O)[O-])cc1Br | 98% (active) | 98% (active) | 92.4% (active) | 99% (active) | 99% (active) | 91.6% (active) | 98% (active) | 99% (active) | 89.8% (active) | 99% (active) | 97% (active) | 88.2% (active) | 98% (active) | 98% (active) | 82.8% (active) | 96% (active) | 97% (active) | 90.5% (active)
[CH3][Sn]([CH3])([S]CCS(=O)(=O)O)[S]CCS(=O)(=O)O | 10% | 7% | 33.5% | 9% | 11% | 7.1% | -38% | -30% | -9.75% | -20% | -24% | -12.2% | 14% | 11% | -61.6% |  |  | 
CC1CC[N-]C(C)C1.CN(C)C=O.[Cl][Pt][Cl] (stereo unspecified) | 33% | 100% (active) | 80.7% (active) | 42% | 100% (active) | 92.2% (active) | 66% | 100% (active) | 89.8% (active) | 73% (active) | 100% (active) | 89.4% (active) | 25% | 99% (active) | 89.8% (active) | 61% | 100% (active) | 49%
